# Laboratory results: paper PMC11006913
# Substitutions are numbered along the chain they refer to.
# How the values were obtained:
# Experiment in all cases: PBM; 200 nM protein, PBS
# Conditions in all cases: dsDNA, one strand shown
# VENTX = biological target: T1, VENTX (Homo sapiens, UniProt O95231 78-163, R121Q)
# T1 sequence: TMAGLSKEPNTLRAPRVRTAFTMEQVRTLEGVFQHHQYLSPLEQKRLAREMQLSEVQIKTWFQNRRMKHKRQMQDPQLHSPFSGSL
# ALX3 [1] = biological target: ALX3 (Homo sapiens, UniProt O95076 139-225, N203Q)
# ALX3 [2] = biological target: ALX3 (Homo sapiens, UniProt O95076 139-225)
# VAX1 [3] = biological target: VAX1 (Homo sapiens, UniProt Q5SQQ9 86-172)
# VAX1 [4] = biological target: VAX1 (Homo sapiens, UniProt Q5SQQ9 86-172, T142I)
# ALX3 [5] = biological target: ALX3 (Homo sapiens, UniProt O95076 139-225, N203S)
# VAX1 [6] = biological target: VAX1 (Homo sapiens, UniProt Q5SQQ9 86-172, K157R)
# HOXB9 [7] = biological target: HOXB9 (Homo sapiens, UniProt P17482 171-250, T197M)
# HOXC9 [8] = biological target: HOXC9 (Homo sapiens, UniProt P31274 178-260, K195R)
# HOXC10 [9] = biological target: HOXC10 (Homo sapiens, UniProt Q9NYD6 254-340)
# ALX4 = ALX4 (Homo sapiens, UniProt Q9H161 200-286, Q225E)
# HOXA2 [10] = biological target: HOXA2 (Homo sapiens, UniProt O43364 129-215, R185T)
# HOXB9 [11] = biological target: HOXB9 (Homo sapiens, UniProt P17482 171-250)
# HOXC9 [12] = biological target: HOXC9 (Homo sapiens, UniProt P31274 178-260)
# HOXD13 [13] = biological target: HOXD13 (Homo sapiens, UniProt P35453 263-343, T313R)
# HOXC9 [14] = biological target: HOXC9 (Homo sapiens, UniProt P31274 178-260, R193K)
# HOXA2 [15] = biological target: HOXA2 (Homo sapiens, UniProt O43364 129-215, R185K)
# HOXD13 [16] = biological target: HOXD13 (Homo sapiens, UniProt P35453 263-343)
# HOXC10 [17] = biological target: HOXC10 (Homo sapiens, UniProt Q9NYD6 254-340, K271E)
# HOXD13 [18] = biological target: HOXD13 (Homo sapiens, UniProt P35453 263-343, T313A)
# HOXB9 [19] = biological target: HOXB9 (Homo sapiens, UniProt P17482 171-250, R186Q)
# HOXC9 [20] = biological target: HOXC9 (Homo sapiens, UniProt P31274 178-260, R222W)
# HOXA2 [21] = biological target: HOXA2 (Homo sapiens, UniProt O43364 129-215, Y150S)
# HOXA2 [22] = biological target: HOXA2 (Homo sapiens, UniProt O43364 129-215)
# PAX4 [23] = biological target: T2, PAX4 (Homo sapiens, UniProt O43316 9-242, R200K)
# T2 sequence: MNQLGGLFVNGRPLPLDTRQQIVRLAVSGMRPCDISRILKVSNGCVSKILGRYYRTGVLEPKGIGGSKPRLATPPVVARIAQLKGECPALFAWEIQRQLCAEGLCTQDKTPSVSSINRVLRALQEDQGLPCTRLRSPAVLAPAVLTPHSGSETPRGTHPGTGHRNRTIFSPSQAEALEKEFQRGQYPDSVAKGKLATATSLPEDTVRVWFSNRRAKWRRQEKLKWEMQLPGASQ
# PAX4 [24] = biological target: T3, PAX4 (Homo sapiens, UniProt O43316 9-242)
# T3 sequence: T2 sequence with K192R
# PAX4 [25] = biological target: T4, PAX4 (Homo sapiens, UniProt O43316 9-242, R200Q)
# T4 sequence: T2 sequence with K192Q
# PAX4 [26] = biological target: T5, PAX4 (Homo sapiens, UniProt O43316 9-242, F177V)
# T5 sequence: T2 sequence with F169V, K192R
# PAX4 [27] = biological target: T6, PAX4 (Homo sapiens, UniProt O43316 9-242, F177Y)
# T6 sequence: T2 sequence with F169Y, K192R
# PAX4 [28] = biological target: T7, PAX4 (Homo sapiens, UniProt O43316 9-242, R227W)
# T7 sequence: T2 sequence with K192R, R219W
# CRX = CRX (Homo sapiens, UniProt O43186 26-111, R41L)
# HOXA7 [29] = biological target: HOXA7 (Homo sapiens, UniProt P31268 116-202)
# HOXA7 [30] = biological target: HOXA7 (Homo sapiens, UniProt P31268 116-202, W177C)
# HOXA7 (Homo sapiens, UniProt P31268 116-202, W177C), sequence (P31268 116-202 W177C): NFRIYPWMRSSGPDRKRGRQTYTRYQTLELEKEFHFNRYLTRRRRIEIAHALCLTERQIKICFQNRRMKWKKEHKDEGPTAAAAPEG
# VAX1 (Homo sapiens, UniProt Q5SQQ9 86-172, T142I), sequence (Q5SQQ9 86-172 T142I): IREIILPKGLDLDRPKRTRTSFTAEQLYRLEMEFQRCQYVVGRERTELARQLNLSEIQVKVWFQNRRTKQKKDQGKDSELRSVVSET
# HOXC9 (Homo sapiens, UniProt P31274 178-260, K195R), sequence (P31274 178-260 K195R): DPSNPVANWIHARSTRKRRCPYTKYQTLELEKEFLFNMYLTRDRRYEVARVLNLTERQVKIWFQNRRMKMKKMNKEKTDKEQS
# HOXB9 (Homo sapiens, UniProt P17482 171-250, R186Q), sequence (P17482 171-250 R186Q): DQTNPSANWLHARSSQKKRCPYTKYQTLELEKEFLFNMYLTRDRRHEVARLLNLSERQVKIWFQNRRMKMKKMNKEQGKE
# ALX4, sequence (Q9H161 200-286 Q225E): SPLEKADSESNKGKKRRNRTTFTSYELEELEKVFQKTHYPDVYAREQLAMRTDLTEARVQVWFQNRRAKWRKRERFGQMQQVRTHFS
# HOXC10 (Homo sapiens, UniProt Q9NYD6 254-340, K271E), sequence (Q9NYD6 254-340 K271E): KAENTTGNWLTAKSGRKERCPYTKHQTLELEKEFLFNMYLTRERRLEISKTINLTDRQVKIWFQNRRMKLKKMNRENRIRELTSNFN
# HOXA2 (Homo sapiens, UniProt O43364 129-215, R185K), sequence (O43364 129-215 R185K): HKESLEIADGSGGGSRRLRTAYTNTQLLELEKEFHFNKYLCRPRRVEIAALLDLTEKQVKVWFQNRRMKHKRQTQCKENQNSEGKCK
# HOXA7 (Homo sapiens, UniProt P31268 116-202), sequence (P31268 116-202): as the sequence (P31268 116-202 W177C) above, with C62W counted along it
# HOXD13 (Homo sapiens, UniProt P35453 263-343, T313A), sequence (P35453 263-343 T313A): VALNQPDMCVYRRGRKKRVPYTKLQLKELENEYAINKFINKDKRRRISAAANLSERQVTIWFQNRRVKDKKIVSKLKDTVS
# HOXA2 (Homo sapiens, UniProt O43364 129-215), sequence (O43364 129-215): as the sequence (O43364 129-215 R185K) above, with K57R counted along it
# HOXC10 (Homo sapiens, UniProt Q9NYD6 254-340), sequence (Q9NYD6 254-340): as the sequence (Q9NYD6 254-340 K271E) above, with E18K counted along it
# HOXD13 (Homo sapiens, UniProt P35453 263-343), sequence (P35453 263-343): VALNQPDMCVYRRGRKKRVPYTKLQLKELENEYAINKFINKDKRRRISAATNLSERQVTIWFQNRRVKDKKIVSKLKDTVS
# HOXC9 (Homo sapiens, UniProt P31274 178-260, R193K), sequence (P31274 178-260 R193K): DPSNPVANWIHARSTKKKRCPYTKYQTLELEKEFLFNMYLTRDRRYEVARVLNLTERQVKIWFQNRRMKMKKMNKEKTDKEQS
# ALX3 (Homo sapiens, UniProt O95076 139-225, N203S), sequence (O95076 139-225 N203S): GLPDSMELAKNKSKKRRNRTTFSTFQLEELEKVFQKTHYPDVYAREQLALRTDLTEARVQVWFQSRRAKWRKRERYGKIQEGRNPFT
# HOXD13 (Homo sapiens, UniProt P35453 263-343, T313R), sequence (P35453 263-343 T313R): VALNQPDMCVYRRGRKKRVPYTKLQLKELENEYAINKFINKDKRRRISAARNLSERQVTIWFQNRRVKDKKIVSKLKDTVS
# HOXC9 (Homo sapiens, UniProt P31274 178-260, R222W), sequence (P31274 178-260 R222W): as the sequence (P31274 178-260 R193K) above, with K16R, R45W counted along it
# VAX1 (Homo sapiens, UniProt Q5SQQ9 86-172, K157R), sequence (Q5SQQ9 86-172 K157R): as the sequence (Q5SQQ9 86-172 T142I) above, with I57T, K72R counted along it
# ALX3 (Homo sapiens, UniProt O95076 139-225, N203Q), sequence (O95076 139-225 N203Q): as the sequence (O95076 139-225 N203S) above, with S65Q counted along it
# CRX, sequence (O43186 26-111 R41L): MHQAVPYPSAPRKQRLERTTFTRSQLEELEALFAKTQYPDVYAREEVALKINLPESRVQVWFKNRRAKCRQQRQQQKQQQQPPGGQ
# VAX1 (Homo sapiens, UniProt Q5SQQ9 86-172), sequence (Q5SQQ9 86-172): as the sequence (Q5SQQ9 86-172 T142I) above, with I57T counted along it
# HOXB9 (Homo sapiens, UniProt P17482 171-250, T197M), sequence (P17482 171-250 T197M): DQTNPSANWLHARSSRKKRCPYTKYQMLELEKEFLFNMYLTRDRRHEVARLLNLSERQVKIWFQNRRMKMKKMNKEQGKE
# HOXB9 (Homo sapiens, UniProt P17482 171-250), sequence (P17482 171-250): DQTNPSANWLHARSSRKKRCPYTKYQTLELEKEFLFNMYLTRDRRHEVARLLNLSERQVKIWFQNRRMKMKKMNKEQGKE
# HOXA2 (Homo sapiens, UniProt O43364 129-215, Y150S), sequence (O43364 129-215 Y150S): as the sequence (O43364 129-215 R185K) above, with Y22S, K57R counted along it
# HOXA2 (Homo sapiens, UniProt O43364 129-215, R185T), sequence (O43364 129-215 R185T): as the sequence (O43364 129-215 R185K) above, with K57T counted along it
# ALX3 (Homo sapiens, UniProt O95076 139-225), sequence (O95076 139-225): as the sequence (O95076 139-225 N203S) above, with S65N counted along it
# HOXC9 (Homo sapiens, UniProt P31274 178-260), sequence (P31274 178-260): as the sequence (P31274 178-260 R193K) above, with K16R counted along it
sequence,measurement,setting,value
CACATTAG,binding signal,VENTX,"11 upbm affinity estimate (log intensity, higher = more binding, comparable within an allelic series)"
same,binding signal,ALX3 [1],"8.26 upbm affinity estimate (log intensity, higher = more binding, comparable within an allelic series)"
same,binding signal,ALX3 [2],"10.6 upbm affinity estimate (log intensity, higher = more binding, comparable within an allelic series)"
same,binding signal,VAX1 [3],"11.3 upbm affinity estimate (log intensity, higher = more binding, comparable within an allelic series)"
same,binding signal,VAX1 [4],"10.8 upbm affinity estimate (log intensity, higher = more binding, comparable within an allelic series)"
same,binding signal,ALX3 [5],"8.21 upbm affinity estimate (log intensity, higher = more binding, comparable within an allelic series)"
same,binding signal,VAX1 [6],"11 upbm affinity estimate (log intensity, higher = more binding, comparable within an allelic series)"
CAATAAAC,binding signal,HOXB9 [7],"9.69 upbm affinity estimate (log intensity, higher = more binding, comparable within an allelic series)"
same,binding signal,HOXC9 [8],"12.5 upbm affinity estimate (log intensity, higher = more binding, comparable within an allelic series)"
same,binding signal,HOXC10 [9],"12.2 upbm affinity estimate (log intensity, higher = more binding, comparable within an allelic series)"
same,binding signal,ALX4,"10.6 upbm affinity estimate (log intensity, higher = more binding, comparable within an allelic series)"
same,binding signal,HOXA2 [10],"9.38 upbm affinity estimate (log intensity, higher = more binding, comparable within an allelic series)"
same,binding signal,HOXB9 [11],"11.8 upbm affinity estimate (log intensity, higher = more binding, comparable within an allelic series)"
same,binding signal,HOXC9 [12],"12.7 upbm affinity estimate (log intensity, higher = more binding, comparable within an allelic series)"
same,binding signal,HOXD13 [13],"10.9 upbm affinity estimate (log intensity, higher = more binding, comparable within an allelic series)"
same,binding signal,HOXC9 [14],"12.5 upbm affinity estimate (log intensity, higher = more binding, comparable within an allelic series)"
same,binding signal,HOXA2 [15],"11.7 upbm affinity estimate (log intensity, higher = more binding, comparable within an allelic series)"
same,binding signal,HOXD13 [16],"12.2 upbm affinity estimate (log intensity, higher = more binding, comparable within an allelic series)"
same,binding signal,HOXC10 [17],"11.4 upbm affinity estimate (log intensity, higher = more binding, comparable within an allelic series)"
same,binding signal,HOXD13 [18],"11.9 upbm affinity estimate (log intensity, higher = more binding, comparable within an allelic series)"
same,binding signal,HOXB9 [19],"11.5 upbm affinity estimate (log intensity, higher = more binding, comparable within an allelic series)"
same,binding signal,HOXC9 [20],"11.1 upbm affinity estimate (log intensity, higher = more binding, comparable within an allelic series)"
same,binding signal,HOXA2 [21],"10.7 upbm affinity estimate (log intensity, higher = more binding, comparable within an allelic series)"
same,binding signal,HOXA2 [22],"9.11 upbm affinity estimate (log intensity, higher = more binding, comparable within an allelic series)"
TAATGCGA,binding signal,VENTX,"10.2 upbm affinity estimate (log intensity, higher = more binding, comparable within an allelic series)"
same,binding signal,PAX4 [23],"11.7 upbm affinity estimate (log intensity, higher = more binding, comparable within an allelic series)"
same,binding signal,PAX4 [24],"12.1 upbm affinity estimate (log intensity, higher = more binding, comparable within an allelic series)"
same,binding signal,PAX4 [25],"11.4 upbm affinity estimate (log intensity, higher = more binding, comparable within an allelic series)"
same,binding signal,PAX4 [26],"10.4 upbm affinity estimate (log intensity, higher = more binding, comparable within an allelic series)"
same,binding signal,PAX4 [27],"10.9 upbm affinity estimate (log intensity, higher = more binding, comparable within an allelic series)"
same,binding signal,PAX4 [28],"10.9 upbm affinity estimate (log intensity, higher = more binding, comparable within an allelic series)"
same,binding signal,CRX,"10.6 upbm affinity estimate (log intensity, higher = more binding, comparable within an allelic series)"
CGATTACG,binding signal,VENTX,"10.5 upbm affinity estimate (log intensity, higher = more binding, comparable within an allelic series)"
same,binding signal,HOXA7 [29],"9.64 upbm affinity estimate (log intensity, higher = more binding, comparable within an allelic series)"
same,binding signal,HOXA7 [30],"8.74 upbm affinity estimate (log intensity, higher = more binding, comparable within an allelic series)"
